Here are results for eight molecules from ChEMBL document CHEMBL1961873, “Compounds: GSK PKIS; Assays: Nanosyn kinase panel” (2012).

Test [1] has as its target T1, Inhibitor of nuclear factor kappa-B kinase subunit epsilon (Homo sapiens) (UniProt Q14164).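 Further: reported values are averaged percent inhibition figures against human IKKε.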
T1 sequence (whole entry): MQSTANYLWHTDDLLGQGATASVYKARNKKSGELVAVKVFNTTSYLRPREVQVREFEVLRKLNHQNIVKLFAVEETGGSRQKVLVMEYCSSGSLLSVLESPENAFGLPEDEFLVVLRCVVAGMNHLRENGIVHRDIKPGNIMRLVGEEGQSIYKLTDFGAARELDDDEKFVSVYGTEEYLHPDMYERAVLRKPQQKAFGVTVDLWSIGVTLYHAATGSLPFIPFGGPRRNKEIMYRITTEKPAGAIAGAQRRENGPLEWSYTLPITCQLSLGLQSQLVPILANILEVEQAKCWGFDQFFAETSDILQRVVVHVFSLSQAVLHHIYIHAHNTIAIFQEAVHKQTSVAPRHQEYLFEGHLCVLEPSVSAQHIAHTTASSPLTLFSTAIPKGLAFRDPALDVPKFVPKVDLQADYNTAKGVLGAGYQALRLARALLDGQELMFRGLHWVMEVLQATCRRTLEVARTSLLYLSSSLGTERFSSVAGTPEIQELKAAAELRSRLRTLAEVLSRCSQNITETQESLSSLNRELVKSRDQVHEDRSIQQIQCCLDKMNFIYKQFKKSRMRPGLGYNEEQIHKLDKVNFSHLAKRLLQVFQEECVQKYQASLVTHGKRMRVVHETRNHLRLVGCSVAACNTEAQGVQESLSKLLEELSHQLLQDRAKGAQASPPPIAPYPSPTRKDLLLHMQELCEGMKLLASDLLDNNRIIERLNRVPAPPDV
To be noted: at 1 µM.

The target of test [2] is T2, Serine/threonine-protein kinase Nek1 (Homo sapiens) (UniProt Q96PY6).
T2 sequence (whole entry): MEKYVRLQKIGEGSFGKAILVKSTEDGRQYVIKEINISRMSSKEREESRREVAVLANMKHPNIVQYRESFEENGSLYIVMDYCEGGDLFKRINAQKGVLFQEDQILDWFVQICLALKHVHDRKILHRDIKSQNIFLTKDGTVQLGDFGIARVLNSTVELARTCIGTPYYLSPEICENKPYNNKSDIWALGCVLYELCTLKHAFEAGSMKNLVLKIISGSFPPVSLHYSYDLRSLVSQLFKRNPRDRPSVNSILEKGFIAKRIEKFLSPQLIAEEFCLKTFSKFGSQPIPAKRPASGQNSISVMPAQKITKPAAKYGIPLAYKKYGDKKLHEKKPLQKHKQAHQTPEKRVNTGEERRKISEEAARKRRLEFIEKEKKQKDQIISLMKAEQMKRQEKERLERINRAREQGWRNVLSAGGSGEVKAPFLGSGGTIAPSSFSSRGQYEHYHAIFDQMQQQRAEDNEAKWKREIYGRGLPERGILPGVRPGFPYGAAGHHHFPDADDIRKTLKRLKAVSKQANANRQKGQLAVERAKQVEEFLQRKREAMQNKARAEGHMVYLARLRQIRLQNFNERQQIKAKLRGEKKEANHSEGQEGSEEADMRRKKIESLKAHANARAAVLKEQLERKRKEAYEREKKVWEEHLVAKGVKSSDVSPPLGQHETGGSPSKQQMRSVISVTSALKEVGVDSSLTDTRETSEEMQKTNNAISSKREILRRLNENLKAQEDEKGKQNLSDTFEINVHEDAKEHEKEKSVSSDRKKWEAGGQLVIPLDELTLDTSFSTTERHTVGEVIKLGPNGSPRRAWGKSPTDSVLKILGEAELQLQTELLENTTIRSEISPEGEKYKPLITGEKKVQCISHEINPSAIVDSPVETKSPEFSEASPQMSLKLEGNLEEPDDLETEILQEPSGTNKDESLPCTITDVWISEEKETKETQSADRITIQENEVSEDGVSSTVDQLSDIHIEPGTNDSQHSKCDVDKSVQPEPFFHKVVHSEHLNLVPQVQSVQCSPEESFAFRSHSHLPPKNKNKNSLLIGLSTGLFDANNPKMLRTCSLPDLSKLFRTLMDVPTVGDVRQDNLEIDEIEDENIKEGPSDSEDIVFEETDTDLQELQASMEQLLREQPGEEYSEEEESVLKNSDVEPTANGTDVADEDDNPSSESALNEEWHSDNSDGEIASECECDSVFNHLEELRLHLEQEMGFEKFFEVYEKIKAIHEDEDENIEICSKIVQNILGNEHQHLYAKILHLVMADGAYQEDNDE
To be noted: at 0.1 µM.

Test [3] deals with T2, Serine/threonine-protein kinase Nek1 (Homo sapiens). To be noted: at 1 µM.
Test [4] concerns the target T3, Serine/threonine-protein kinase Nek2 (Homo sapiens) (UniProt P51955).
T3 sequence (whole entry): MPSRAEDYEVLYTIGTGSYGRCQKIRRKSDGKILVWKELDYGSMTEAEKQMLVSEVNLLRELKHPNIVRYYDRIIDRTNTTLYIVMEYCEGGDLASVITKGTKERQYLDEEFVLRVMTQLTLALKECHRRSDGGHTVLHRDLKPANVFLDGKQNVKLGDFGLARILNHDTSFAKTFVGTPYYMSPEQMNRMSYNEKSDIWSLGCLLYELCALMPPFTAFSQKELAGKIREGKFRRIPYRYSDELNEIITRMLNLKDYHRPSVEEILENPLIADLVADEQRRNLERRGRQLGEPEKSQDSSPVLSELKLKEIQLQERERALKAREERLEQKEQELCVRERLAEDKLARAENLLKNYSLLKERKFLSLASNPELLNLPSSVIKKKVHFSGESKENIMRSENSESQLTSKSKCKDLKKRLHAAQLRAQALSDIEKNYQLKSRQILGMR
To be noted: at 0.1 µM.

Test [5] has as its target T3, Serine/threonine-protein kinase Nek2 (Homo sapiens). To be noted: at 1 µM.
Test [6] concerns the target Serine/threonine-protein kinase Nek6 (Homo sapiens) (UniProt Q9HC98). To be noted: at 0.1 µM.
Test [7] shares this target. To be noted: at 1 µM.
Test [8] addresses Serine/threonine-protein kinase Nek7 (Homo sapiens) (UniProt Q8TDX7). To be noted: at 0.1 µM.
Test [9] has the same target. To be noted: at 1 µM.
In test [10] the target is T4, Serine/threonine-protein kinase Nek9 (Homo sapiens) (UniProt Q8TD19).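 Further: reported value is the mean percent inhibition of NEK9.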
T4 sequence (whole entry): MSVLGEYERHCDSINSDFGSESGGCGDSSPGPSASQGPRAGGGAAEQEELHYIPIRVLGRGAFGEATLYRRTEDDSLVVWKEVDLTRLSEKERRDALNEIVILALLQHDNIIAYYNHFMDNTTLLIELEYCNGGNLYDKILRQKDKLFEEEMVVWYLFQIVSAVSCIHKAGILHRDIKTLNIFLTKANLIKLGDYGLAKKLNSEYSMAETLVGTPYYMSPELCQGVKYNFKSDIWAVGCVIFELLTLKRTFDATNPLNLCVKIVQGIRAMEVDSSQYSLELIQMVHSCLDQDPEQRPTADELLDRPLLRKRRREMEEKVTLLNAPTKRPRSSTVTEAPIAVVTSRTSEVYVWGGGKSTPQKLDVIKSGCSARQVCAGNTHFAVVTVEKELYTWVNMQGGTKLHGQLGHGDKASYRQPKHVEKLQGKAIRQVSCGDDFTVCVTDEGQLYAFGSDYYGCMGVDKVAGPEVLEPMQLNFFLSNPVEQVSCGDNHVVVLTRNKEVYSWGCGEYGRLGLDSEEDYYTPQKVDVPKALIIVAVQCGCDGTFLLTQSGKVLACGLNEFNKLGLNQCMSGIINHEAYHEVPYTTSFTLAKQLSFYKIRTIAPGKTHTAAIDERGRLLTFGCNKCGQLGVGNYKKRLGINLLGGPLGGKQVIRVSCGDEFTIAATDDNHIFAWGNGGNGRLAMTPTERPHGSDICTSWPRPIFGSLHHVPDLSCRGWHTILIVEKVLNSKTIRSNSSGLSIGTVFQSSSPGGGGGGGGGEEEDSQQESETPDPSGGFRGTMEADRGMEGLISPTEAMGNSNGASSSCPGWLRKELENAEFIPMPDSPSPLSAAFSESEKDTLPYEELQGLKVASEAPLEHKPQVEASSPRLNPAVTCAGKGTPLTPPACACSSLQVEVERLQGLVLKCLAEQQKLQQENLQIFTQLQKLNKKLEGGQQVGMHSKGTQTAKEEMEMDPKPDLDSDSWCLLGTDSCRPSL
To be noted: at 0.1 µM.

SMILES strings stand for the structures.

Serine/threonine-protein kinase Nek6 (Homo sapiens), sequence (Q9HC98 whole entry): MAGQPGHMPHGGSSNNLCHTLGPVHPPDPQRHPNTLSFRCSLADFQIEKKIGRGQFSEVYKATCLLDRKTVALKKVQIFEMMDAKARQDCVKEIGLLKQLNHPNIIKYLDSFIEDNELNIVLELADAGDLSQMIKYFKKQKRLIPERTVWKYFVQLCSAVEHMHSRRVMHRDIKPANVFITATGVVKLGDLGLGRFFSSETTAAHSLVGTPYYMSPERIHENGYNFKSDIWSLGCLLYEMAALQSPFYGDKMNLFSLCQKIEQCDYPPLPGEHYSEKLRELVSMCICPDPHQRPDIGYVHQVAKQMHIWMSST
Serine/threonine-protein kinase Nek7 (Homo sapiens), sequence (Q8TDX7 whole entry, looked up): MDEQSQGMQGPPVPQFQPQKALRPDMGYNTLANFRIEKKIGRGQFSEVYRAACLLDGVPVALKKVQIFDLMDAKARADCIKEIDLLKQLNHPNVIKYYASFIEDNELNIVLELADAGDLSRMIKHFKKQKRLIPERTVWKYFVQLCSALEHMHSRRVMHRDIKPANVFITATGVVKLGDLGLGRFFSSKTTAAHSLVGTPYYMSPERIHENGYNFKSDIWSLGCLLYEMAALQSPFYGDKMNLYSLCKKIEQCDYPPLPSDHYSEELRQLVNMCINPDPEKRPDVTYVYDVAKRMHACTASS

In the case of `COc1cccc(-n2ncc3c(N/N=C/c4cccc(F)c4)ncnc32)c1`, the inhibition (in general, the change of the read-out against control, counted positive when it falls) in test [1] was 5.09%; in [2], 2.19%; in test [3], 1.87%; in test [4] it was 3.27%; in test [5] it was 2.63%; in [6], 2.56%. For the same molecule, the inhibition in test [7] was 1.3%; in test [8], 4.53%; in test [9] it was 2.91%; in test [10], 3.6%.
Regarding `CNC(=O)c1cncc(/C=C/c2c(Cl)cccc2Cl)c1`, the inhibition was found to be 6.17% in [1]; 2.78% in [2]; 1.83% in test [3]; 4.53% in test [4]; 3.38% in [5]; 1.11% in test [6]. Besides, the inhibition was 4.76% in [7], 4.23% in test [8], 9.84% in [9] and 5.43% in [10].
In the case of `CC(C)=Cc1cccc2c1/C(=N/Nc1ccc(S(N)(=O)=O)cc1)C(=O)N2`, the inhibition in test [1] was 21.9%; in test [2], 0.48%; in test [3] it was 2.3%; in [4] it was -1.83%; in [5] it was -0.31%; in [6], 1.86%. The inhibition is 0.97% in [7], -1.18% in test [8], -0.48% in test [9] and 4.67% in test [10].
Consider `COc1ccc2cc(-c3c(-c4ccncc4)nc(-c4ccc([S+](C)[O-])cc4)n3C)ccc2c1` (stereo not given), for which the inhibition amounted to 4.64% in test [1]; 1.1% in test [2]; 1.54% in [3]; 3.66% in test [4]; 3.14% in [5]; 0.57% in test [6]. For the same molecule, the inhibition was -1.38% in test [7], 2.77% in test [8], 2.17% in test [9] and 7.56% in test [10].
In the case of `CC(=O)Nc1cccc(C#Cc2cncnc2Nc2ccc(OCc3cccc(F)c3)c(Cl)c2)n1`, the inhibition is 1.53% in [1]; -2.25% in test [2]; 1.58% in [3]; -2.96% in [4]; -1.9% in [5]; 1.43% in test [6]. In addition, the inhibition in test [7] is 4.26%; in test [8], -4.17%; in test [9] it was -3.8%; in test [10] it was 0.45%.
On to `CN(C)c1cc2c(Nc3ccc4nc(Cc5ccccc5)[nH]c4c3)ncnc2cn1`, for which the inhibition in [1] is 16.6%; in test [2], 2.45%; in test [3], 3.05%; in test [4], 6.53%; in test [5], 8.34%; in test [6], 3.19%. Besides, the inhibition is -0.04% in test [7], 6.44% in [8], 4.66% in test [9] and 14.3% in test [10].
Take `Fc1cccc(COc2ccc(Nc3ncnc4cc(-c5ccc[nH]5)sc34)cc2Cl)c1`: the inhibition in test [1] is 3.19%; in test [2] it was 1.42%; in test [3] it was 4.17%; in test [4] it was 3.51%; in test [5] it was 5.24%; in [6] it was 1.65%. Moreover, the inhibition came out at 3.84% in test [7], 5.51% in [8], 2.22% in test [9] and 1.71% in [10].
In the case of `N#Cc1c(NC(=O)c2cccc3ccccc23)sc2c1CCCC2`, the inhibition in test [1] turned out to be 1.87%; in test [2], 1.19%; in test [3], 1.42%; in [4], 3.93%; in test [5], 4.37%; in test [6] it was 3.32%. Besides, the inhibition in [7] came to 1.3%; in test [8], 5.78%; in test [9] it was 3.68%; in test [10], 5.96%.
